Screening results: PubChem, Broad Institute
IDE exosite FP – insulin-degrading enzyme (human) exo-site inhibition | purified IDE, FL-6b probe fluorescence polarization; hits give low values | z-score at 20 µM | actives 6.3% (n = 17,000) | AID 1259349;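 active means z-score of -3 or lower, meaning strong loss of probe binding signal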;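 further: His-tagged human IDE residues 42-1019 made in E. coli with 30 nM FL-6b probe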
Target sequence (P14735 42-1019 limits assumed): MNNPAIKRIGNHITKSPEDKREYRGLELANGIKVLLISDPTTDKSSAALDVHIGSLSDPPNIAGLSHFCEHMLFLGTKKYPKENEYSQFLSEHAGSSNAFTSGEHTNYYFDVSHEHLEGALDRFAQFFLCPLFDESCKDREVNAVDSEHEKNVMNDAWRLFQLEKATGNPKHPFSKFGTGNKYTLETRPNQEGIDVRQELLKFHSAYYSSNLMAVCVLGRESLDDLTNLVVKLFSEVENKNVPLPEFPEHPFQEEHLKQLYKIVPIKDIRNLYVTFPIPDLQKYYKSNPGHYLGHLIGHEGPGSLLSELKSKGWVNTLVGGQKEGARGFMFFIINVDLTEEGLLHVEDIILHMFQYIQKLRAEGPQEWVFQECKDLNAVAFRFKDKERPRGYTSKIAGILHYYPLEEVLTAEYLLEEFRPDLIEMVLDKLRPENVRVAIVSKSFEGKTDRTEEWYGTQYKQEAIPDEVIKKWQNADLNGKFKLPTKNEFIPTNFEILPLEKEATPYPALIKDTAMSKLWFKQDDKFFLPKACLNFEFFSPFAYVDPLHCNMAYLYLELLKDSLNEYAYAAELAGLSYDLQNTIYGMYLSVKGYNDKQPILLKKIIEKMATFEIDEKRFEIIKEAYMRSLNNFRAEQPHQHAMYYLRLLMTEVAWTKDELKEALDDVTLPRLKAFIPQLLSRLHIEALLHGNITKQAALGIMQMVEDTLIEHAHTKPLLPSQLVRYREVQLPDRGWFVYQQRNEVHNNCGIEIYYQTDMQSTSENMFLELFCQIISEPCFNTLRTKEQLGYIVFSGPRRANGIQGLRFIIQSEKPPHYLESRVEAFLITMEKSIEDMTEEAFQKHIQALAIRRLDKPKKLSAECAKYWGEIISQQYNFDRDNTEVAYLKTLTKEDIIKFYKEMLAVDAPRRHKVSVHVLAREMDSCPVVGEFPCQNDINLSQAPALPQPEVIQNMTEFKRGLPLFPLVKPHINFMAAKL
Active calls of the source: *; ! = a repeat was not active. The sample as a whole holds a higher share of hits than the screen did.

SMILES | IDE exosite FP
O=C(c1ccccc1)N1CC(=O)N2[C@H](C1)[C@@H](c1ccc(/C=C/c3ccccc3)cc1)[C@@H]2CO | -2.6
COc1ccc2c3c([nH]c2c1)[C@H](CO)N(C(=O)c1cccnc1)CC31CN(C(=O)Nc2cccc(F)c2)C1 | -0.37
Cc1ccccc1-c1ccc(C2[C@@H]3CN(C(=O)Cc4ccncc4)C[C@H]2N3)cc1 (stereo not given in full) | -9*!
O=C(CC1CC1)N1CC(=O)N2[C@H](CO)[C@@H](c3ccc(/C=C/c4ccccc4)cc3)[C@H]2C1 | -3.3*
OC[C@H]1[C@@H](c2ccc(C#Cc3ccccc3)cc2)[C@H]2CN(Cc3cncnc3)CCCCN21 | -0.52
Cc1ccccc1-c1ccc([C@@H]2[C@@H](CO)N3CCCCN(S(C)(=O)=O)C[C@@H]23)cc1 | -18*
CC(C)CC#Cc1ccc([C@@H]2[C@H]3CN(S(=O)(=O)c4ccc(F)cc4)CCCCN3[C@H]2CO)cc1 | 1.2
COCC(=O)N1CC(=O)N2[C@@H](CO)[C@@H](c3ccc(C#Cc4cccc(OC)c4)cc3)[C@@H]2C1 | -7*
COc1cccc(-c2ccc([C@H]3[C@H]4CN(S(=O)(=O)c5cn(C)cn5)CCCCN4[C@H]3CO)cc2)c1 | -0.71
OC[C@H]1[C@@H](c2ccc(-c3ccccc3F)cc2)[C@H]2CN(Cc3cncnc3)CCCCN21 | -3.2*
CCC(=O)N1CC(=O)N2[C@H](CO)[C@H](c3ccc(-c4ccc(C#N)cc4)cc3)[C@@H]2C1 | -1.7
COc1ccc(NC(=O)N2CC3(C2)CN(C(C)=O)[C@@H](CO)c2[nH]c4cc(OC)ccc4c23)cc1 | -0.73
O=C(NC1CCCC1)N1CCCCN2[C@H](C1)[C@H](c1ccc(-c3cncnc3)cc1)[C@@H]2CO | -0.86
COCC(=O)N1CC(=O)N2[C@H](CO)[C@@H](c3ccc(C#Cc4cccc(OC)c4)cc3)[C@H]2C1 | -1.2
COc1ccccc1-c1ccc(C2[C@H]3CNC[C@@H]2N3S(=O)(=O)c2ccccc2C)cc1 (stereo not given in full) | 4.7
CCCNC(=O)N1[C@H](CO)[C@@H](c2ccc(-c3ccccc3F)cc2)[C@@H]1C#N | 0.8
C[C@H]1CCCCO[C@@H](CN(C)Cc2ccc3c(c2)OCO3)[C@@H](C)CN([C@@H](C)CO)C(=O)c2cc(NS(=O)(=O)c3cn(C)cn3)ccc2O1 | -0.57
COc1cccc(C#Cc2ccc([C@@H]3[C@@H](CO)N4C(=O)CN(C(C)=O)C[C@@H]34)cc2)c1 | -7.5*
Cc1ccc(S(=O)(=O)Nc2ccc3c(c2)C(=O)N([C@H](C)CO)C[C@H](C)[C@@H](CN(C)S(=O)(=O)c2cccs2)OCCCC[C@H](C)O3)cc1 | -1.1
COc1cccc(S(=O)(=O)Nc2ccc3c(c2)C(=O)N(C)C[C@@H](OC)[C@@H](C)CN(Cc2ccccc2F)[C@H](C)CO3)c1 | 0.18
Cc1cccc(S(=O)(=O)N2CCCCN3[C@H](CO)[C@H](c4ccc(-c5cccnc5)cc4)[C@H]3C2)c1 | 4.9
CCC(=O)N1CC(=O)N2[C@H](C1)[C@@H](c1ccc(-c3ccccc3F)cc1)[C@@H]2CO | -8*
CN(C)C(=O)c1cccc(-c2ccc(C3[C@H]4CNC[C@@H]3N4C(=O)Nc3cccc(Cl)c3)cc2)c1 (stereo not given in full) | -0.24
C[C@@H]1CCCCO[C@H](CN(C)C(=O)Cc2ccccc2)[C@@H](C)CN([C@H](C)CO)C(=O)c2cc(NS(C)(=O)=O)ccc2O1 | -0.17
CCC(=O)N1CC(=O)N2[C@H](CO)[C@@H](c3ccc(C#Cc4cccnc4)cc3)[C@@H]2C1 | -0.31
SMILES | IDE exosite FP
OC[C@@H]1[C@@H](c2ccc(C#Cc3ccccc3)cc2)[C@@H]2CN(Cc3cncnc3)CCCCN12 | -6.4*
O=C(Nc1ccccc1F)N1CCCCN2[C@@H](CO)[C@@H](c3ccc(/C=C/c4ccccc4)cc3)[C@@H]2C1 | -1.2
O=C(C[C@@H]1CC[C@H]2[C@@H](COC[C@H](O)CN2CCc2ccccc2)O1)NCCCN1CCOCC1 | 1.1
Cc1ccccc1-c1ccc([C@@H]2[C@H](CO)N3CCCCN(C(=O)NC4CCCC4)C[C@@H]23)cc1 | -19*
CN1C(=O)c2cc(NS(C)(=O)=O)ccc2OC[C@@H]2O[C@@H](CC(=O)N3CCOCC3)CC[C@@H]21 | -5.1*
CC=Cc1ccc2n(c1=O)C[C@@H]1[C@@H](CO)[C@H](C(=O)NCC)N(Cc3cccc(F)c3)[C@H]21 (mixture of isomers) | 0.17
OC[C@H]1[C@@H](c2ccc(C3=CCCC3)cc2)[C@@H]2CN(Cc3ccncc3)CCCCN12 | -0.9
CCCC#Cc1ccc([C@H]2[C@H](CO)N3CCCCN(C(=O)NC4CCCC4)C[C@@H]23)cc1 | -8.2*
CN(C)CC(=O)N1[C@@H](C#N)[C@H](c2ccc(C#CC3CC3)cc2)[C@@H]1CO | 3.1
O=C(c1ccccc1F)N1CC(=O)N2[C@@H](CO)[C@H](c3ccc(-c4ccccc4)cc3)[C@@H]2C1 | -1.2
COc1ccc([C@H]2CC=CC[C@H](C)Oc3ccccc3C(=O)N(C)[C@@H](Cc3ccccc3)C(=O)N2)c(OC)c1 (mixture of isomers) | -0.23
Cc1ccc(S(=O)(=O)N2C[C@@H](O)COC[C@@H]3O[C@@H](CC(=O)NCc4ccc5c(c4)OCO5)CC[C@H]32)cc1 | 0.72
N#C[C@@H]1[C@H](c2ccc(C#Cc3ccccc3F)cc2)[C@H](CO)N1C(=O)C1CC1 | -2.4
C[C@H](NC(=O)[C@H]1[C@H](CO)[C@H]2Cn3c(cccc3=O)[C@H]2N1CCC(F)(F)F)c1ccccc1 | 1
CN(C)C(=O)c1ccc(-c2ccc([C@@H]3[C@@H](CO)N4CCCCN(Cc5ccncc5)C[C@@H]34)cc2)cc1 | 2.6
COc1ccccc1-c1ccc([C@H]2[C@@H](CO)N3CCCCN(C(=O)CN4CCOCC4)C[C@@H]23)cc1 | 0.41
CS(=O)(=O)N1CCCCN2[C@H](C1)[C@H](c1ccc(C3=CCCC3)cc1)[C@@H]2CO | 3
O=C(C1CCOCC1)N1CC(=O)N2[C@H](CO)[C@@H](c3ccc(C#CC4CC4)cc3)[C@@H]2C1 | -0.18
COCC(=O)NC[C@@H]1N[C@@H](CO)[C@H]1c1ccc(-c2ccccc2F)cc1 | -3.8*
O=S(=O)(Cc1ccccc1)N1CCCCN2[C@H](CO)[C@H](c3ccc(C#Cc4ccccc4)cc3)[C@H]2C1 | 4
COc1ccc(-c2ccc([C@H]3[C@@H](CO)N4CCCCN(C(=O)NC(C)C)C[C@H]34)cc2)cc1 | -1.7
O=C(C1CCCCC1)N1CC(=O)N2[C@H](CO)[C@H](c3ccc(C#Cc4cccc(F)c4)cc3)[C@H]2C1 | -2.9
C[C@H]1CN([C@@H](C)CO)C(=O)c2ccccc2-c2ccccc2CO[C@@H]1CN(C)Cc1ccccc1C(F)(F)F | 0.23
COCC(=O)NC[C@H]1N[C@H](CO)[C@@H]1c1ccc(-c2ccccc2)cc1 | -0.6
C[C@H](CO)N1C[C@H](C)[C@H](CN(C)S(=O)(=O)c2cccc(C#N)c2)OCc2ccccc2-c2ccccc2C1=O | 1.6
SMILES | IDE exosite FP
O=C(NC1CCCC1)N1CCCCN2[C@H](CO)[C@@H](c3ccc(-c4ccncc4)cc3)[C@H]2C1 | 4.7
CCC(=O)N1[C@@H](CO)[C@@H](c2ccccc2)[C@@H]1CN(C(C)C)S(C)(=O)=O | 1.5
Cc1ccccc1S(=O)(=O)N1CCCCN2[C@H](C1)[C@H](c1ccc(-c3cccnc3)cc1)[C@@H]2CO | 4.1
COc1cccc(C#Cc2ccc([C@@H]3[C@H](CO)N4C(=O)CN(C(=O)C5CC5)C[C@@H]34)cc2)c1 | -6.3*
OC[C@H]1[C@@H](c2ccc(-c3ccc(F)cc3)cc2)[C@H]2CN(Cc3ccncc3)CCCCN21 | 4
N#C[C@H]1[C@H](c2ccc(C#Cc3ccc(F)cc3)cc2)[C@H](CO)N1C(=O)C1CC1 | 4.4
